Sampled rows, rich in hits. Any-hit rate of the full collection: about 10%.
hNpr1 antagonist = Natriuretic polypeptide receptor (hNpr1) antagonism - Primary qHTS. Atrial natriuretic peptide receptor 1 (Homo sapiens), P16066. HEK293 hNpr1 GloSensor cGMP, ANP-stimulated luminescence. Potency, µM (top dose mostly 46.3 µM), hits mostly inhibitors. 76,000 compounds, 1.6% hits; calls by dose curve; note: nearly all actives have a fitted effect of over 60% in size
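Compound pre-incubated 30 min at room temperature on GloSensor-loaded HEK293 cells stably carrying hNpr1 and the pGS-40F cGMP biosensor. Stimulation uses hNppA at 0.1 nM final; luminescence is taken at baseline and 20 min post-agonist.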
HEK293 tox = Cytotoxic Profiling in HEK 293 Cell Line of Diverse Libraries Using Quantitative High-Throughput Screening | Potency, µM (highest dose often 115 µM), actives largely listed as inhibitors | 94,000 compounds, 6.6% hits | HEK 293 viability, ATP luminescence (CellTiter-Glo), 48-72 h | AID 1345083, 2018; note: nearly all actives have a fitted effect of over 60% in size
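HEK 293 cells seeded at 250 cells/well were exposed to compound for 48 or 72 hr at 37 degree Celsius. Viability taken as ATP content by CellTiter-Glo luminescence.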
NIH3T3 tox = Cytotoxic Profiling in NIH 3T3 Cell Line of Diverse Libraries Using Quantitative High-Throughput Screening. NIH 3T3 viability, CellTiter-Glo ATP luminescence, 48-72 h. Potency, µM (series often up to 96.7 µM), actives largely listed as inhibitors. 94,000 compounds, 4.3% hits. AID 1345082, 2018; note: nearly all actives have a fitted effect of over 55% in size
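First NIH 3T3 cells are plated at 400 cells/well; next compound is pinned in; then plates incubate 48 or 72 hr at 37 °C; finally CellTiter-Glo is added and luminescence read after 10 min.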
Luciferase inh = Firefly luciferase inhibition profiling of diverse chemical library using quantitative high-throughput screening; purified P. pyralis luciferase, luminescence, biochemical; Potency, µM (top dose mostly 115 µM), actives largely listed as inhibitors; AID 1347043, 2019; 76,000 compounds, 2.5% hits; Luciferin 4-monooxygenase (Photinus pyralis), P08659; note: nearly all actives have a fitted effect of over 65% in size
Target sequence (P08659 whole entry, looked up): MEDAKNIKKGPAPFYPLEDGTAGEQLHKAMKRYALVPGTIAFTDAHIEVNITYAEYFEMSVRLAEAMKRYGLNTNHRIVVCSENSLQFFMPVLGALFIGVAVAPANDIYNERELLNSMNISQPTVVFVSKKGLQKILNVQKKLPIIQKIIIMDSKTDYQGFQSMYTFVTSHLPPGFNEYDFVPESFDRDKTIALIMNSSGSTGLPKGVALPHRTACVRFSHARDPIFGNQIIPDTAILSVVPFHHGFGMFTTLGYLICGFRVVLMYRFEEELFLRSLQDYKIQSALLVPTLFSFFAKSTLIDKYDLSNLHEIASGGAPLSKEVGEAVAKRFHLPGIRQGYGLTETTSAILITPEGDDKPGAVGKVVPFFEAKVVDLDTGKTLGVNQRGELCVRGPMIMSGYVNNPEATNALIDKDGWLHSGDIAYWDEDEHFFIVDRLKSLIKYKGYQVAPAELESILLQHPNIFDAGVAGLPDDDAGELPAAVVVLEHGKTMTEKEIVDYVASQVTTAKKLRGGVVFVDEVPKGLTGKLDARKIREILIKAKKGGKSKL
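Luminescence read by CCD imaging after purified firefly luciferase (10nM final) was added to substrate buffer holding 10uM D-luciferin and 10uM ATP, pH 7.5, pre-dosed with compound.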
GPT2 inhibitor = Primary qHTS assay for inhibitors of Glutamate pyruvate transaminase 2 (GPT2) | Potency, µM (series often up to 57.7 µM), usual class: inhibitors | AID 1671188, 2021 | 100,000 compounds, 0.25% hits | Recombinant GPT2, coupled pyruvate oxidase/HRP Amplex Red fluorescence | Alanine aminotransferase 2 (Homo sapiens), Q8TD30; note: nearly all actives have a fitted effect of over 60% in size
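Inhibition is scored from Amplex Red fluorescence generated when pyruvate oxidase and HRP act on pyruvate released by GPT2. Reactions contain 10ng/uL enzyme, 250uM a-KG and 2mM L-alanine and run 30 min at room temperature.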
Each line names hits and unclear results; the compound was inactive in the other large screens; ! = a repeat was not active. Unless noted, calls come from the whole dose curve; as a rule, active = well fitted curve in the direction sought with a large enough effect; inconclusive = small, poorly fitted or top-dose-only effect, or another doubt; inactive = no such curve, though single readings can be large; an effect the other way counts as inactive or inconclusive.

COc1cccc(-c2ccc(C(=O)N3CCC(NC(=O)c4ccccc4Cl)CC3)cc2)c1	HEK293 tox 40µM, NIH3T3 tox inconclusive (no result: hNpr1 antagonist, Luciferase inh)
COC(=O)[C@@H]1Cc2c([nH]c3ccccc23)[C@H]2C[C@@H](N3CCOCC3)C[C@@H](c3ccc(C(F)(F)F)cc3)N21	HEK293 tox 22.4µM, NIH3T3 tox 25.1µM, GPT2 inhibitor inconclusive
O=C1N2CCCC2CN1C1CCN(Cc2ccc(C(F)(F)F)cc2)CC1 (stereo not drawn)	hNpr1 antagonist inconclusive, HEK293 tox 40µM, NIH3T3 tox inconclusive
C=CCOc1c(OC)ccc2c1CN(CCOC)C(=O)CCN2CC(O)COc1ccccc1 (stereo not drawn)	HEK293 tox inconclusive (no result: hNpr1 antagonist, Luciferase inh, GPT2 inhibitor)
C[C@@]1(O)CCN(C(=O)CCc2ccc(-c3cccs3)o2)C[C@@H]1O	none
CN1CCN(c2cc(=O)c3ccnc(Nc4ccccn4)c3o2)CC1	NIH3T3 tox inconclusive
O=C(CN1C(=O)NC2(CCS(=O)(=O)CC2)C1=O)Nc1ccc2c(c1)OCCO2	Luciferase inh 35µM
CO[C@H]1[C@H](NC(=O)c2cc(C)nn2C)c2ccccc2C12CCNCC2	none
O=C(c1ccc2cc[nH]c2c1)N1CCC(n2cc(-c3nc(-c4ccccc4)no3)nn2)CC1	HEK293 tox 40µM, NIH3T3 tox inconclusive, Luciferase inh inconclusive
COc1ccc(CCN2CCC(CN(C)Cc3nc(C(C)C)cs3)CC2)cc1	HEK293 tox 32µM, NIH3T3 tox inconclusive
O=C(C[C@@H]1O[C@H](CNCc2ccc(F)cc2)[C@@H](O)[C@H]1O)NCCN1CCOCC1	NIH3T3 tox inconclusive
CO[C@H]1[C@H](NC(=O)c2cc3ccccc3n2C)c2ccccc2C12CCNCC2	HEK293 tox 35µM, NIH3T3 tox 22µM
CCCN(C)C(=O)c1cn2cc(-c3cccc(Cl)c3)n(CC=C(C)C)c(=O)c2n1	HEK293 tox 28µM, NIH3T3 tox 40µM
Fc1ccc(CN2CCNc3cnc(-c4ccccc4)cc3C2)cc1F	HEK293 tox inconclusive, NIH3T3 tox 79µM
CCc1ccc(CNC(=O)C2CCN(C(=O)c3ncn4c3COC(c3ccccc3)C4)CC2)cc1 (stereo not drawn)	Luciferase inh 35µM
COc1cccc(NC(=O)N2CCCC(O)(CNS(C)(=O)=O)CC2)c1 (stereo not drawn)	none
COc1ccccc1C(=O)N1CCC(N2C[C@H](O)C[C@H]2C(=O)NC2CCCCC2)CC1	none
COc1ccccc1C(=O)N1CCN(Cc2ccccc2-c2cccnc2)CC1	HEK293 tox inconclusive, NIH3T3 tox inconclusive (no result: hNpr1 antagonist, Luciferase inh)
CNC(=O)[C@@H]1C[C@H](n2cc(C(C)(C)NC(=O)c3cc(F)ccc3C)nn2)CN1	none
O=[N+]([O-])c1cccc(-c2noc([C@@H]3Cc4nc[nH]c4CN3)n2)c1	HEK293 tox inconclusive, Luciferase inh 45µM!
O=C(c1ccc2ccccc2n1)N1CCC(Cc2ccc(CN3CCOCC3)cc2)CC1	HEK293 tox 35.5µM, NIH3T3 tox inconclusive (no result: hNpr1 antagonist, Luciferase inh)
O=C(NCCc1ccccc1F)c1cn2cc(-c3ccccc3)sc2n1	NIH3T3 tox inconclusive (no result: hNpr1 antagonist, Luciferase inh)
CCOC(=O)CCCOc1cccn2c(=O)c(-c3cc(C)n(-c4cccc(C)c4)n3)c(C)nc12	none
Cc1nn(-c2ccccc2)c2c1C(C(C)C)N(C1CN(C(=O)N(C)C)C1)C2=O (stereo not drawn)	HEK293 tox inconclusive (no result: hNpr1 antagonist, Luciferase inh, GPT2 inhibitor)
Cc1n[nH]c(C)c1CNC(=O)C1CCN(C(=O)c2ncn3c2COC(c2ccc(F)cc2)C3)CC1 (stereo not drawn)	Luciferase inh 25µM
COc1ccc(NC(=O)[C@@H]2C[C@@H](c3cccc(C(F)(F)F)c3)N(C)C2)cc1OC	HEK293 tox inconclusive, NIH3T3 tox inconclusive
COc1cccc(-c2ccc(CN3CCCC3C(=O)N3CCOCC3)cc2)c1 (stereo not drawn)	HEK293 tox inconclusive (no result: hNpr1 antagonist, Luciferase inh)
COC(=O)c1cccc(C(=O)N[C@H]2CO[C@H]3[C@@H]2OC[C@H]3OC(=O)Nc2ccc(Oc3ccccc3)cc2)c1	HEK293 tox 10µM
Cc1noc(C)c1-c1cc2c(c(-c3ccc(CO)cc3)c1)C(=O)N(C)C2	HEK293 tox inconclusive, NIH3T3 tox 79µM
Cc1cccc(CN2CCCC(c3nc(-c4cccnc4)no3)CCNC(=O)CC2)c1 (stereo not drawn)	HEK293 tox inconclusive, NIH3T3 tox inconclusive
COCCn1c(=O)c(C(=O)N2CCN(C(=O)Cc3cccc(Cl)c3)CC2)nc2cccnc21	none (no result: hNpr1 antagonist, Luciferase inh)
COc1ccc(CN2Cc3[nH]nc(-c4cccnc4OC)c3CC2=O)cc1	HEK293 tox 71µM, NIH3T3 tox inconclusive
COC(=O)N1CCCN(c2nc3ncccc3o2)CC1	none
COc1cccc(-c2ccc(C(=O)N3CCC(NC(=O)Cc4ccc(C(F)(F)F)cc4)CC3)cc2)c1	HEK293 tox inconclusive, NIH3T3 tox inconclusive (no result: hNpr1 antagonist, Luciferase inh)
Cc1cnc(C2CC2)n1CCNC(=O)CC1CCCC1	none (no result: hNpr1 antagonist, Luciferase inh)
O=C1CC(c2noc(Cc3ccc(Cl)cc3)n2)CN1C1CCCCC1 (stereo not drawn)	HEK293 tox 70.8µM, NIH3T3 tox inconclusive, GPT2 inhibitor inconclusive
N#CC1CCN(C(=O)c2cc(-c3cccs3)c3cccn3n2)CC1	HEK293 tox 79µM, NIH3T3 tox inconclusive (no result: hNpr1 antagonist, Luciferase inh)
O=C1[C@@H]2C[C@@H](CN2C(=O)c2cncnc2)Oc2ccccc2N1Cc1ccc(OC(F)(F)F)cc1	none
O=c1n(-c2ccc(C(F)(F)F)cc2)nc2n1CCN(Cc1cccc3ccccc13)C2	HEK293 tox 28µM!, NIH3T3 tox inconclusive
O=C(c1ccccc1)N1CCn2c(nn(-c3ccc(F)cc3)c2=O)C1	HEK293 tox 100µM
O=C(Cc1cccc(Cl)c1)N1CCCC(c2nn(-c3ccccc3)c(=O)[nH]2)C1 (stereo not drawn)	HEK293 tox 45µM, NIH3T3 tox inconclusive
Fc1ccccc1-c1cc2c(cn1)CN(Cc1ccncc1)CCN2	hNpr1 antagonist inconclusive, HEK293 tox inconclusive, NIH3T3 tox inconclusive, Luciferase inh 70.8µM
C[S+](=O)([O-])NC1CCN(c2ccc3nnc(-c4ccccc4)n3n2)C1 (stereo not drawn)	none (no result: hNpr1 antagonist, Luciferase inh, GPT2 inhibitor)
COCCOc1cc(-c2noc([C@@H]3CCCN3Cc3ccncc3)n2)ccn1	HEK293 tox inconclusive
